Source: PubChem BioAssay
Only some compounds are listed: those with a hit (about 10% of all), similar ones and a draw of the others.
SARS PLP yeast: qHTS of Yeast-based Assay for SARS-CoV PLP; S. cerevisiae expressing SARS-CoV PLpro, growth rescue; Potency, µM (titrated, usually from 32.9 µM), for the others: at the top dose activity, positive = growth rescue, most hits filed as activators; actives 0.19% (n = 330,000); calls by dose curve; note: 0% is about no effect; nearly all actives have a fitted effect of over 55% in size
Pf growth 48h: Primary qHTS for delayed death inhibitors of the malarial parasite plastid, 48 hour incubation; P. falciparum luciferase growth in erythrocytes, 48 h; Potency, µM (highest dose often 28.7 µM), for the others: top-dose activity change, negative = inhibition, actives largely listed as inhibitors; actives 5.9% (n = 310,000); AID 504832, 2011; note: % is set by controls: 0 for no effect and ±100 for the full control effect
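Luciferase-expressing parasites in RBCs, 2% Hct / 0.1% parasitemia final; RPMI 1640 + 0.5% Albumax; 37 C, 5% CO2, one generation; luminescence read-out, lower signal = inhibition.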
Pf growth 96h: Primary qHTS for delayed death inhibitors of the malarial parasite plastid, 96 hour incubation; P. falciparum luciferase reporter growth, 96 h; Potency, µM (titrated, usually from 28.7 µM), for inactives: top-dose activity change, negative = inhibition, usual class: inhibitors; actives 6.9% (n = 320,000); note: % is set by controls: 0 for no effect and ±100 for the full control effect
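Erythrocytes infected with luciferase-expressing P. falciparum were dispensed at 2% hematocrit and 0.05% parasitemia (final), then incubated with compounds 96 hours at 37 C in 5% CO2. Luminescence after detection reagent addition reported growth.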
NS1 inh: qHTS Assay for Inhibitors of Influenza NS1 Protein Function; Potency, µM (top dose mostly 46.1 µM), without a hit: top-dose activity, positive = more growth; actives 0.4% (n = 270,000); calls by dose curve; note: actives are rising curves; nearly all actives have a fitted effect of over 50% in size
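In this qHTS, NS1 from influenza A is expressed in budding yeast, where it slows growth. Cells are switched from glucose to 2% galactose medium (pH 6.0, -URA), treated with compound, and growth recovery is read at OD600.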
Numbers without * were called inactive; i = inactive; ? = inconclusive; . = not tested or not shown; ! = not confirmed by another sample; [ ] = another dose, or the depositor's remark. Unless noted, calls come from the whole dose curve; as a rule, active = well fitted inhibition curve with a large enough effect; inconclusive = small, poorly fitted or top-dose-only effect, or another doubt; inactive = no such curve, though single readings can be large or run the other way. Potency is the fitted concentration of half-maximal effect.

SMILES	SARS PLP yeast	Pf growth 48h	Pf growth 96h	NS1 inh
Nc1nc(N)nc(Cc2ccccc2O)n1	0%	4%	?	.
CCCc1cc(NCCCN2CCOCC2)n2c(nc3ccccc32)c1C#N	1%	-22%	-20%	6%
COc1ccc(C(=O)NCc2ncccc2C)cc1OC1CCN(C(C)=O)CC1	0%	-5%	23%	15%
Cc1c(S(=O)(=O)N2CCN(c3ccc(F)cc3)CC2)c(=O)n(C)c(=O)n1C	4%	-4%	1%	-3%
COc1ccc(/C=N/NC(=O)Cc2ccc(Cl)cc2)cc1OC	1%	2%	?	.
O=C(CNc1cc(S(=O)(=O)N2CCOCC2)ccc1N1CCCC1)N1CCc2ccccc21	-1%	13µM*	?	-1%
O=C(Nc1ccc(Cl)cc1)Nc1nnc(CSCc2ccc(Cl)cc2)s1	4%	4.1µM*	8.3µM*	-1%
CN(CC(=O)Nc1ccccc1Cl)C(=O)Cn1cnc2ccccc2c1=O	0%	?	26%	.
Cc1nc2c3ccccc3nc(NNC(=O)CCC(=O)N3CCCC(C)C3)n2n1 (stereo unspecified)	1%	0%	9.3µM*	-4%
COc1ccc(C2C(C(=O)Nc3cccc(OC)c3)c3ccccc3C(=O)N2C)cc1 (stereo unspecified)	3%	?	1%	.
CN1CCC(N(C)S(=O)(=O)c2ccc(NC(=O)COc3cccc(C(F)(F)F)c3)cc2)CC1	1%	?	13µM*	.
CC1CCC(C(=O)NC(C(=O)NCCc2ccc(S(N)(=O)=O)cc2)C(C)C)CC1 (stereo unspecified)	0%	-7%	?	0%
COc1ccc(NC(=O)CN2CCN(C3c4ccccc4-c4ccccc43)CC2)cc1	-13%	?	?	-6%
COC(=O)c1ccc(NC(=O)CN2CCOCC2)cc1	3%	26%	28%	-4%
Cc1ccc(C(C)C)c(OCCNC(=S)Nc2cccc3ccccc23)c1	4%	9.3µM*	?	5%
CC(=O)C1=C(c2ccccc2)NC(=O)NC1c1ccccc1 (stereo unspecified)	0%	17%	?	21%
CC1CCC(C(C)C)C(OC(=O)Cn2c(-c3ccc(Br)cc3)[n+](C)c3ccccc32)C1 (stereo unspecified)	-1%	1.7µM*	?	-2%
CC(=O)NNC(=O)c1[nH]c2ccc(Cl)cc2c1-c1ccccc1	-1%	5%	19%	-1%
COc1ccc(N2CCN(c3oc(COc4ccccc4)nc3C#N)CC2)cc1	0%	13µM*	55%	6%
Cc1cc(C)c(NC(=O)CSc2nnc(CNC(=O)c3ccco3)o2)c(C)c1	1%	-20%	9.3µM*	-1%
Fc1cccc(F)c1-n1c(CN2CCCCC2)csc1=S	-4%	?	12µM*	.
O=C(NCc1cccnc1)Nc1cccc(C(F)(F)F)c1	9%	-21%	1.5µM*	7%
CCCCc1c(C)nc(N2CCCC2)[nH]c1=O	0%	6.6µM*	4.7µM*	-2%
CSc1ccc(NC(=O)Nc2cc(C)ccn2)cc1	0%	125%	i	8%
CC(C)(C)c1ccc(CNC(=O)C2CCCN2C(=O)Nc2ccccc2)cc1 (stereo unspecified)	0%	-12%	21%	3%
SMILES	SARS PLP yeast	Pf growth 48h	Pf growth 96h	NS1 inh
CC(=O)Nc1c2c(nn1-c1ccc(C)cc1C)CSC2	3%	?	10µM*	-3%
COc1cc(C#N)c(NS(=O)(=O)c2ccc3[nH]c(=O)sc3c2)cc1OC	0%	22%	6%	-6%
CNc1c2c(nn1C)CCCC2	0%	28%	6µM*!	2%
Cc1ccc(S(=O)(=O)N2CCC(C(=O)N3CCC[C@H]3C(=O)NCc3ccco3)CC2)cc1	2%	12µM*	13µM*	3%
O=C1c2ccccc2C(=O)c2cc(S(=O)(=O)Nc3ccccc3)ccc21	4%	0%	-15%	-5%
COCCNC(=O)c1ccc(N2CCCCC2)c(NS(=O)(=O)c2ccc(C)cc2)c1	2%	5.2µM*	400%	-11%
CC[C@H](C)[C@@H](C(=O)NCCCCCCCCCCC(=O)N1CCNCC1)n1cc(CCCCN=C(N)N)nn1	4%	2.9µM*	2.3µM*	.
COc1ccccc1N1CCN(C(=O)c2sc3nc(C)nc(N4CCN(c5ccccn5)CC4)c3c2C)CC1	-11%	?	33%	-19%
CCC1(c2ccccc2)NC(=O)N(CC(=O)Nc2cc(S(=O)(=O)N3CCCCC3)ccc2N(C)C)C1=O (stereo unspecified)	0%	?	?	.
O=C(CCc1nnc(CCc2ccccc2)o1)N1CCCC1c1nccs1 (stereo unspecified)	-1%	0%	13µM*	-2%
O=C(CN1C(=O)NC2(CCCCC2)C1=O)Nc1ccccc1N1CCCC1	-4%	13%	2%	.
O=C(c1ccco1)N1CCN(c2cc(C(F)(F)F)nc3ncnn23)CC1	8%	5%	13µM*	-4%
CCOc1ccccc1C1CC(=O)Nc2cc3c(cc21)OCCO3 (stereo unspecified)	-3%	.	-15%	-16%
C=CCSc1nc2ccccc2c(=O)n1Cc1ccccc1	-6%	12µM*	84%	.
Cc1cc(C)c2[nH]c(=O)c(CN(CC3CCCO3)C(=S)Nc3ccccc3)cc2c1 (stereo unspecified)	23%	-9%	-5%	7%
C(=N\Nc1nc(Nc2ccccc2)nc(N2CCCCC2)n1)/c1ccco1	-4%	?	?	-1%
O=C(O)c1ccccc1NS(=O)(=O)c1cccc2cccnc12	-3%	-8%	.	2%
CCn1c(-c2ccccc2Cl)nn(CC(=O)Nc2cc(Cl)ccc2Cl)c1=S	5%	?	10µM*	4%
CCn1nnc(NC(=O)c2ccc(C(C)(C)C)cc2)n1	-4%	2.9µM*	10%[5.75 µM]	-76%
O=C(NC(c1ccccc1)C(Cl)Cl)c1ccccc1 (stereo unspecified)	-22%	-27%	2.6µM*	-30%
O=c1c2oc3ccccc3c2[nH]c(=S)n1-c1ccc(F)cc1	4%	5%	8.3µM*	.
N#Cc1ccccc1OCC(=O)OCCCOC(=O)COc1ccccc1C#N	-2%	-11%	?	4%
COc1cc(C(CC(=O)N2CCOCC2)c2c(OC)cc(OC)c3ccc(=O)oc23)cc(OC)c1OC (stereo unspecified)	4%	?	?	-2%
Clc1ccccc1C1Nc2cccc3cccc(c23)N1	-10%	?	-15%	19%
CCO[C@@H]1OC(C(=O)N2CCN(Cc3ccc4c(c3)OCO4)CC2)=C[C@H](C2CC2)[C@H]1CCCO	0%	?	3.3µM*	-2%
